About 83,000 compounds went through this panel and 20% of them were active in at least one assay; those are over-represented in the sample as a whole.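 Results are percent growth after 48 hours of single-concentration exposure. 100 means growth as in untreated cells, lower positive values show inhibition; negative values down to -100 show cell death.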 Values without a mark were called inactive. Activity calls are given as the source filed them.

This assay deals with LOX IMVI melanoma. Kind of assay: NCI-60 one-dose screen, 48 h (100 = growth as untreated, 0 = no growth, -100 = all killed). The conditions noted are these: 10 µM unless noted. On the procedure: Growth inhibition of the LOX IMVI human tumor cell line is measured as a screen for anti-cancer activity. Cells are grown in 96 well plates and exposed to the test compound for 48 hours. Compounds are tested at a single concentration, which is 10^-5 M for most compounds. The reported endpoint is percent growth (GI% or GIPRCNT), where numbers from 0 - 100% represent growth inhibition, and numbers from -100% - 0 represent cell death. For example, a value of 40 represents 60% growth inhibition. A value of 0 means no net growth occurred over the course of the experiment. A value of -40 indicates 40% of cells at the beginning of the experiment died by the end of the experiment. A value of -100 means all cells are dead at the end of the experiment.
NCI-60 Human Tumor Cell Lines Screen was performed using the standard one-dose NCI protocol, which is described in more detail at https://dtp.cancer.gov/discovery_development/nci-60/default.htm.
Compounds with GIPRCNT values below 10 were considered active. Activity score was based on GIPRCNT using the following formula: […]
Score is 0 for GIPRCNT values of 100 or above, 50 for GIPRCNT values of 0, and 100 for GIPRCNT values of -100.
On to `Cc1nc(S(=O)(=O)c2ccccc2)c(S(=O)(=O)Cc2ccc([N+](=O)[O-])cc2)o1`, for which the growth is 89.6%.

As to `Cn1cc(-c2cc3ncnc(Nc4ccc(CC(=O)Nc5cc(C(C)(C)C)nn5C)cc4)c3s2)cn1`, the growth is 33.6%.

Take `N#Cc1c(-c2ccc(Cl)cc2)nc2c(c(-c3ccccc3)nn2-c2ccccc2)c1-c1ccc(O)cc1`: the growth was 26.5%.

Turning to `C[C@]12CC[C@@H]3c4cc(OC(F)F)c(OS(N)(=O)=O)cc4CC[C@H]3[C@@H]1CC[C@@H]2OS(N)(=O)=O`, the growth was 32.8%.

In the case of `O=c1ccn(Cc2cn(-c3c4ccccc4nc4ccccc34)nn2)c(=O)[nH]1`, the growth was 74.2%.

Take `COc1ccc2sc3c(NCCCNCCO)nc4ccccc4c3c(=O)c2c1`: the growth was -99.1% (active).

Consider `O=C(Nc1ccc(F)cc1F)c1cc(F)ccc1O`, for which the growth is 9.88% (active).

`O=c1cc(SCc2ccccc2)nc[nH]1`: the growth is 107%.

As to `O=C(/C=C/c1cccc2ccccc12)c1ccc(NC(=O)c2ccccc2CN2C(=O)c3ccccc3C2=O)cc1`, the growth was 60.9%.

As to `CC(=O)Oc1ccccc1C(=O)N=C1[Se]CCCN1C(=O)c1ccccc1OC(C)=O`, the growth was -64.1% (active).

Turning to `CCCCn1c(-c2ccc(C(=O)O/N=C(\N)c3ccc(OC)cc3)cc2)nc(-c2ccccc2)c1-c1ccccc1`, the growth was -93.1% (active).

As to `CCCSc1nc2ccc(C)cc2cc1/C=[N+](\[O-])c1ccccc1`, the growth was 19%.

Turning to `COC1=C(C)C(=O)c2c(c(CCCl)c3n2CCC3OC(C)=O)C1=O` (stereo not given), the growth was -34.8% (active).

In the case of `COc1c(C2CC(=O)Nc3c2c(C)nn3-c2nc3ccccc3[nH]2)cc2c(c1OC)OCO2` (stereo not given), the growth was 46.7%.

For the compound `NCCCNc1nc2ccccc2c2c(=O)c3cc(F)cc(Cl)c3sc12`, the growth is 79.4%.

For the compound `CC(=O)c1ccc(Nc2nc(C(C)=O)c(C)s2)cc1`, the growth was 99.9%.

On to `O=C(/C=C/c1sc(Cl)nc1Cl)c1ccccc1`, for which the growth was 3.61% (active).

Regarding `COc1cc(C)c(Cc2cnc(N)nc2N)cc1OC`, the growth was 94.9%.

As to `Cc1c(C(=O)NCCN2CCOCC2)cn2ncnc(Oc3ccc(NC(=O)Nc4ccc(Cl)c(C(F)(F)F)c4)cc3)c12`, the growth was -50.5% (active).

Consider `Cc1ccc(-c2nc(N3CCN(CC(=O)Nc4ccc(Cl)c(C(F)(F)F)c4)CC3)c3ccccc3n2)cc1`, for which the growth is 92.1%.

As for `Fc1cc2c(cc1Cl)N(c1ncnc3ccc(-c4cnc5cnccn45)cc13)CC2`, the growth was 91%.

Take `CNc1nc2c(s1)C(c1cc(F)ccc1F)CC(=O)N2` (stereo not given): the growth was 73.4%.

On to `COc1cccc(Oc2ccccc2NC(=O)CNC(=O)c2cccc3ccccc23)c1`, for which the growth is 26.1% [5 µM].

Consider `CC(=O)OC[C@H]1OC(Sc2sc(C(=O)c3ccc(C)cc3)c(N)c2-c2nc3ccccc3s2)[C@H](OC(C)=O)[C@@H](OC(C)=O)[C@@H]1OC(C)=O` (stereo not given in full), for which the growth is 54.5%.

On to `CCc1cccc2c3c(sc12)C(c1ccc(F)cc1)C(C#N)=C(N)O3` (stereo not given), for which the growth was 14.6%.

As for `CCCCCCn1c(-c2ccc(C(=O)O/N=C(\N)c3ccc4ccccc4c3)cc2)nc(-c2ccccc2)c1-c1ccccc1`, the growth is -88.6% (active).

As to `Cc1cc2nc3cc(C)c(N)cc3[n+](-c3ccccc3)c2cc1N`, the growth was 67%.

As for `CCCCn1c(=O)c(-c2cc(-c3ccc(Cl)cc3)nc(-c3ccc(Cl)cc3)c2)cc2cc(Cl)ccc21`, the growth was 99.9%.

Consider `O=C1CCC/C=C\C[C@H]2C=CC(=O)/C2=C/C[C@H](CCc2cccc(C(F)(F)F)c2)O1`, for which the growth was -72.6% (active).

As to `Cc1cccc2c3c(sc12)C(c1ccc(F)cc1)C(C#N)=C(N)O3` (stereo not given), the growth was 9.86% (active).

Regarding `CCOC(=O)Nc1ccc(-c2nc(-c3cccc(OCCN4CCOCC4)c3)c(-c3ccnc(Br)c3)[nH]2)cc1`, the growth was 14.1%.

Take `O=CN1N=C(c2ccc(Nc3ccnc4cc(Cl)ccc34)cc2)CC1c1ccccc1` (stereo not given): the growth was 13.7%.

Take `Cc1ccc(-c2nc(SCC(=O)Nc3nc(-c4ccc(Cl)cc4)cs3)[nH]c(=O)c2C#N)cc1`: the growth was 108%.

Turning to `CC1=C(SCCC(=O)OC(C[Se]C2=C(C)C(=O)c3ccccc3C2=O)C(=O)NC(C)(C)C)C(=O)c2ccccc2C1=O` (stereo not given), the growth is -52.2% (active).

Take `Fc1cc(-c2nnc3sc(-c4ccc(Cl)cc4Cl)nn23)c(Cl)cc1Cl`: the growth is 96.2%.

Turning to `O=C(CCOCCNC(=O)COc1ccc2c(c1)OCC(c1ccc(F)cc1)C2=O)NCCCC(O)(P(=O)(O)O)P(=O)(O)O` (stereo not given), the growth was 97.8%.

For the compound `O=C(CCc1nnc(-c2c(Cl)cccc2Cl)o1)c1nc2ccccc2[nH]1`, the growth was 55.1%.

Turning to `COc1ccc2cc(C(C)C(=O)Nc3ccc(-c4n[nH]c(=S)n4C4CCCCC4)cc3)ccc2c1` (stereo not given), the growth was 70.7%.

`CC1=C(C)C(=O)C(Nc2cccc(C(=O)OC(C)(C)C)c2)=C(Br)C1=O`: the growth is 34.9%.

Regarding `Cc1ccc(C(=O)NCCNc2nccc(-c3c(-c4cccc(F)c4)nc4sccn34)n2)cc1`, the growth is 39.4%.
